{"source": "PubChem BioAssay (NCATS)", "note": "A number with no mark means an inactive call. No rule for the calls is given here. Potency is read from the fitted curve at half-maximal effect."}
{"system": "HIV-1 nucleocapsid protein NCp7 (binding to TG oligonucleotide)", "test": "HIV Nucleocapsid (AID 346);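 also: potency is for inhibitors that block NC binding and lower polarization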", "conditions": "HIV-1 NC / fluorescein-TGTGTGTG probe, fluorescence polarization", "in_short": "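10 nM TG4xF probe with 100 nM nucleocapsid protein in high-salt Hepes pH 7.5 (250mM NaCl) containing 1uM ZnCl2 and reducing agents. Compound inhibition of binding was read as fluorescein polarization after 1 hr at room temperature.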", "units": {"Potency": "µM"}}
{"smiles": "c1ccc(Nc2ncnc3ccc(-c4cccnc4)cc23)cc1", "Potency": "> 20"}
{"smiles": "CN1CCN(c2ncc3nc(-c4ccccc4)c(=O)n(Cc4cccs4)c3n2)CC1", "Potency": "> 20"}
{"smiles": "COCCn1c(=O)c(-c2cccs2)nc2cncnc21", "Potency": "> 20"}
{"smiles": "CNc1ccnc(-c2ccccc2C)n1", "Potency": "> 20"}
{"smiles": "O=C(c1cc(C(F)(F)F)cc(C(F)(F)F)c1)N1CCC[C@@]2(CCN(c3ccncc3)C2)C1", "Potency": "> 20"}
{"smiles": "Cn1c(=O)c(-c2ccc(Cl)cc2)nc2cnc(Nc3ccccc3)nc21", "Potency": "> 20"}
{"smiles": "Cc1noc(C)c1C(=O)N1CCC2(CCCN(Cc3ccccc3)C2)CC1", "Potency": "> 20"}
{"smiles": "CN(C)c1ccc(-c2nccc(NCc3ccccc3)n2)cc1", "Potency": "> 20"}
{"smiles": "O=C(c1csnn1)N1CCC[C@@]2(CCN(c3ccccc3)C2)C1", "Potency": "> 20"}
{"smiles": "Cc1cccc(CNc2ncncc2-c2cccc(C#N)c2)c1", "Potency": "> 20"}
{"smiles": "COCCn1c(=O)c(-c2ccc(Cl)cc2)nc2cnc(OC)nc21", "Potency": "> 20"}
{"smiles": "O=C(c1csnn1)N1CCC2(CC1)CN(C(c1ccccc1)c1ccccc1)C2", "Potency": "> 20"}
{"smiles": "FC(F)(F)c1ccccc1-c1nc(N2CCOCC2)c2ccccc2n1", "Potency": "> 20"}
{"smiles": "CN1CCN(c2ncc3nc(-c4ccccc4)c(=O)n(Cc4ccc(F)cc4)c3n2)CC1", "Potency": "> 20"}
{"smiles": "COc1ccccc1-c1cncnc1N(C)Cc1ccco1", "Potency": "> 20"}
{"smiles": "CC(=O)N1CCC2(CC1)CN(c1cccc(-c3ccccc3)c1)C2", "Potency": "> 20"}
{"smiles": "CN(C)c1ncc2nc(-c3ccc(F)cc3)c(=O)n(CCc3ccccc3)c2n1", "Potency": "> 20"}
{"smiles": "CCNc1ncc2nc(-c3cccs3)c(=O)n(C)c2n1", "Potency": "> 20"}
{"smiles": "Cn1cc(-c2nc3cnc(Oc4ccccc4)nc3n(Cc3cccs3)c2=O)c2ccccc21", "Potency": "> 20"}
{"smiles": "Cc1noc(C)c1-c1ccc2ncnc(N3CCOCC3)c2c1", "Potency": "> 20"}
{"smiles": "Cn1cccc1C(=O)N1CCC[C@@]2(CCN(c3ncccn3)C2)C1", "Potency": "> 20"}
{"smiles": "COCCn1c(=O)c(-c2cc(F)cc(F)c2)nc2cnc(N3CCNCC3)nc21", "Potency": "> 20"}
{"smiles": "CN1CCN(c2ncncc2-c2ccccc2C(F)(F)F)CC1", "Potency": "> 20"}
{"smiles": "c1ccc(Nc2nc(-c3ccoc3)nc3ccccc23)cc1", "Potency": "> 20"}
{"smiles": "COc1ccccc1CNc1nc(-c2cccc(NS(C)(=O)=O)c2)nc2ccccc12", "Potency": "> 20"}
{"smiles": "COc1ccc(C(=O)N2CCC3(CCN(Cc4ccncc4)CC3)CC2)cc1", "Potency": "> 20"}
{"smiles": "CN(C)c1ncnc2ccc(-c3ccccc3C(F)(F)F)cc12", "Potency": "> 20"}
{"smiles": "CN1CCN(c2ncc3nc(-c4cn(C)c5ccccc45)c(=O)n(C[C@H]4CCCO4)c3n2)CC1", "Potency": "> 20"}
{"smiles": "COc1ncc2nc(-c3cccs3)c(=O)n(C)c2n1", "Potency": "> 20"}
{"smiles": "c1cncc(-c2ccc3ncnc(NCCN4CCOCC4)c3c2)c1", "Potency": "> 20"}
{"smiles": "Fc1ccc(Nc2ncncc2-c2ccoc2)cc1", "Potency": "> 20"}
{"smiles": "COc1cccc(-c2nccc(NCc3cccs3)n2)c1", "Potency": "> 20"}
{"smiles": "COCCn1c(=O)c(-c2cc(F)cc(F)c2)nc2cncnc21", "Potency": "> 20"}
{"smiles": "CCNc1ncc2nc(-c3ccccc3)c(=O)n(CCc3ccccc3)c2n1", "Potency": "> 4"}
{"smiles": "Cc1noc(C)c1C(=O)N1CCC2(CCCN(Cc3nccs3)C2)CC1", "Potency": "> 20"}
{"smiles": "COc1ccccc1CNc1ncncc1-c1ccc2c(c1)OCO2", "Potency": "> 20"}
{"smiles": "c1ccc2c(NCCN3CCOCC3)nc(-c3ccoc3)nc2c1", "Potency": "> 20"}
{"smiles": "O=C(Nc1ccccc1)N1CCCC2(CCNCC2)C1", "Potency": "> 20"}
{"smiles": "c1ccc2c(N3CCNCC3)nc(-c3ccoc3)nc2c1", "Potency": "> 20"}
{"smiles": "CCNc1ncc2nc(-c3ccccc3)c(=O)n(CCC#N)c2n1", "Potency": "> 20"}
